Assay results taken from PubChem BioAssay AID1619 (SRMLSC, 2009).
Out of some 220,000 compounds screened, about 830 (0.38%) were called active.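 The calls were made as follows: active = compound inhibiting the enzyme by more than half at any dose during confirmatory dose-response retesting; inconclusive = strong single-dose inhibitors picked by rank but not retested; inactive = the rest.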 A selection follows. Measured potencies and affinities stand elsewhere.

biological target: Leucine aminopeptidase (Plasmodium falciparum (isolate 3D7)) (UniProt Q8IL11); assay: P. falciparum M17LAP inhibitors, primary screen, biochemical, fluorogenic H-Leu-NHMec substrate, 1536-well (AID 1619); details: recombinant M17LAP, H-Leu-NHMec fluorogenic kinetic assay; at 30 µM; active compounds read high;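 also: plate controls were full reaction with DMSO carrier for no effect and no enzyme background for full effect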
Sequence (Q8IL11 whole entry, looked up): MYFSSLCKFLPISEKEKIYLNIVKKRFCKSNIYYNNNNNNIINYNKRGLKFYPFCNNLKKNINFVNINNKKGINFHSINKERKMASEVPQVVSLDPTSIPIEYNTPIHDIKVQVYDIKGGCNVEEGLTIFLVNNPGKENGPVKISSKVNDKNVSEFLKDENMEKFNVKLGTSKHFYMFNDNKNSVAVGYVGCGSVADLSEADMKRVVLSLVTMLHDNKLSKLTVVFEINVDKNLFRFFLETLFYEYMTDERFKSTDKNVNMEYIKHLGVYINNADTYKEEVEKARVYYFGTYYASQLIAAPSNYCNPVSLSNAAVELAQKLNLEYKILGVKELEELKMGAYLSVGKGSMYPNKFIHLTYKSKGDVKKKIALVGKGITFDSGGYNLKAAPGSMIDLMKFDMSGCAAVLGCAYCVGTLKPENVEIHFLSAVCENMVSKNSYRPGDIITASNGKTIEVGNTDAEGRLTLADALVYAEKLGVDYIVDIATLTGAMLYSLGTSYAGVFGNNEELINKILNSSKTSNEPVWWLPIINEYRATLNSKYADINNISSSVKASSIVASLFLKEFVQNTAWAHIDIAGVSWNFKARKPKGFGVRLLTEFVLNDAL

inhibition, inactive:
O=C(NCCN1CCN(c2ccccc2)CC1)c1ccc(NC(=O)C2CCCO2)cc1 (stereo not drawn) -5.43%, CC1=CC(C2CC(=O)N(c3ccccc3C)C2=O)CC2C(=O)N(c3ccccc3C)C(=O)C12 (stereo not drawn) 3.8%, CC1=C(C(=O)OCC2CCCO2)C(c2ccncc2)C2=C(CC(C)(C)CC2=O)N1 (stereo not drawn) -16.9%, O=[N+]([O-])c1ccc2c(c1)C=C1CCCCC1(N1CCCCC1)O2 (stereo not drawn) 9.55%, COc1ccc(/C=C2\SC(=O)N(CCn3cnnn3)C2=O)cc1 -2.01%, O=C(CN1CCN(Cc2ccc(F)cc2Cl)C1=O)NCCc1ccccc1 8.72%, CC1CCCN(c2nc(NCc3ccco3)nc(N)c2[N+](=O)[O-])C1 (stereo not drawn) -3.16%, CCCC(=O)Nc1nnc(-c2ccco2)s1 -4.22%, O=C(CCc1nc2ccccc2[nH]c1=O)OCC(=O)c1cccc2ccccc12 -3.73%, Cc1[nH]nc2c1C(c1ccco1)C(C#N)=C(N)O2 (stereo not drawn) 6.22%, CCCc1[nH]nc2c1C(/C(C)=C/c1ccccc1)C(C#N)=C(N)O2 (stereo not drawn) 6.81%, C/C(=C\c1ccco1)C1C(C#N)=C(N)OC2=C1C(=O)CC(C)(C)C2 (stereo not drawn) 5.9%, Cc1ccc(SCc2[nH]nc3c2C(c2ccco2)C(C#N)=C(N)O3)cc1 (stereo not drawn) 44.8%, COc1cc(C(=O)NCC(c2cccnc2)N2CCN(c3ccc(F)cc3)CC2)cc(OC)c1OC (stereo not drawn) -0.25%, COc1ccc(CNC(=O)CN(Cc2ccccc2)S(=O)(=O)c2ccc(Cl)cc2)cc1 -4.99%, O=C(c1ccc2c(c1)OCO2)C1CCCN(C(=O)C2CCOCC2)C1 (stereo not drawn) -3.38%, COCCCNC(NC(=O)c1ccc(Br)cc1)C(Cl)(Cl)Cl (stereo not drawn) 0.25%, NC(=O)[C@@H]1CC2(CC(c3cccc(NC(=O)[C@H]4CCC(=O)N4)c3)=NO2)CN1C(=O)c1ccc(Cl)cc1 (stereo partly drawn) 11.6%, COc1ccccc1NC(=O)NCc1nc(-c2ccc(C(F)(F)F)cc2)no1 0.03%, COc1cc(OC)cc(C(=O)Nc2ccc([N+](=O)[O-])cn2)c1 1.24%, CN(C)c1ccc(C(=O)Nc2nnc(C3=COCCO3)o2)cc1 3.73%, C=CCOc1ccc(NC(=O)C2CC(=O)N(C(C)C)C2)cc1 (stereo not drawn) 27.3%, CCOc1ccc(NC(=O)C2CC(=O)N(C(C)C)C2)cc1 (stereo not drawn) 43.2%, CCOC(=O)c1c(C)n(C)c2ccc(OC(=O)c3ccc([N+](=O)[O-])cc3)cc12 -6.49%, COc1ccc(Cc2nnc(Nc3ccc(Cl)cc3)[nH]c2=O)cc1 -7.25%, CCCc1cc(=O)[nH]c(Nc2ccc(Cl)cc2)n1 1.52%, CC1(C(=O)O)CCC(C(=O)Nc2ccccc2)C1(C)C (stereo not drawn) 1.51%, COc1ccc(NC(=O)C2CCC(C)(C(=O)O)C2(C)C)cc1 (stereo not drawn) 14.3%, COc1cccc(NC(=O)c2ccc(NC(C)=O)cc2)c1 10.5%, COc1ccc2cc(CCNC(=O)C(C)C)c(=O)[nH]c2c1 9.03%, COc1ccc(NC(=O)CN2CCC(C)CC2)cc1 32.1%, CSc1ccc(Cl)c(C(=O)NCc2ccco2)c1 14.1%, CCCNC(=O)COC(=O)c1cc(SC)ccc1Cl 6.08%, Cc1ccc(N=Cc2cc(C)n(C3CCCC3)c2C)cc1 3.83%, O=C(Nc1cc(F)cc(F)c1)c1ccc(NCCc2ccccc2)c([N+](=O)[O-])c1 5.14%, C=CCOC(=O)C1=C(C)Nc2[nH]c(=O)[nH]c(=O)c2C1c1ccccc1 (stereo not drawn) 16.9%, COc1ccc(Nc2nc3[nH]c(=O)cc(O)c3s2)cc1 23.2%, N#C/C(=C/c1cn(CC(=O)O)c2ccccc12)C(=O)NCc1ccccc1 21.3%, N#C/C(=C/c1cn(CC(=O)O)c2ccccc12)C(=O)Nc1ccccc1 10.1%, Cc1cc2cc(C)c3nnc(SCC(=O)Nc4ccc(S(=O)(=O)N5CCCCC5)cc4)n3c2cc1C -1.16%, O=C(CCN1C(=O)c2ccccc2C1=O)Nc1cccc(S(=O)(=O)NC2=NCCC2)c1 22.4%, CCOc1ccc(NC(=O)c2ccc(NCC(=O)N3CCCCCC3)cc2)cc1 -2.72%, COC(=O)c1ccc(C(=S)N2CCCCC2)cc1 3.47%, Cn1c(=O)c2c(nc(Br)n2Cc2ccccc2Cl)n(C)c1=O 0.26%, Cc1ncc([N+](=O)[O-])n1Cc1ccccc1F 10.8%, O=C(c1ccco1)N1CCN(C(=O)c2ccccc2[N+](=O)[O-])CC1 4.98%, O=C(c1ccc([N+](=O)[O-])cc1)N1CCN(C(=O)c2ccco2)CC1 2.53%, CC(=O)Nc1ccccc1NC(=O)C/C(C)=N/NC(=O)c1ccncc1 7.62%, N#C/C(=N\Nc1ccc(Cl)cc1)C(=O)c1ccsc1 4.01%, CCCCNC(=O)c1ccc2c(SCC(=O)O)c3c(nc2c1)CCCC3 45.8%, COc1cc(NC(=O)c2ccc3c(SCC(=O)O)c4c(nc3c2)CCCC4)cc(OC)c1OC 8.1%, CCC(C)NC(=O)c1ccc2c(SCC(=O)O)c3c(nc2c1)CCCC3 (stereo not drawn) 25.2%, CC(C)CCNC(=O)c1ccc2c(SCC(=O)O)c3c(nc2c1)CCC3 7.01%, O=C(Nc1ccc(Cl)cc1)c1cc(S(=O)(=O)N2CCOCC2)cs1 1.6%, Cc1ccc(C)c(S(=O)(=O)N2CCN(C(=O)c3cnccn3)CC2)c1 6.85%, CC1=NNC(=O)C1CC(=O)N/N=C/c1sccc1C (stereo not drawn) 9.78%, CCCCCC(=O)N/N=C/c1ccccc1[N+](=O)[O-] 36.9%, CC1=NNC(=O)C1CCC(=O)N/N=C/c1c(Cl)cccc1Cl (stereo not drawn) -1.12%, CC1=NNC(=O)C1CCC(=O)N/N=C/c1ccccc1 (stereo not drawn) -4.86%, CC1=NNC(=O)C1CCC(=O)N/N=C/c1ccc(C)cc1 (stereo not drawn) 5.32%, O=C1CC(CC(=O)N/N=C/c2ccccc2[N+](=O)[O-])=NN1 56.8%, CC1=NNC(=O)C1CCC(=O)N/N=C/c1ccc(Cl)cc1Cl (stereo not drawn) 11.1%, O=C(Cc1c(F)cccc1Cl)Nc1cc(S(=O)(=O)N2CCCCC2)ccc1N1CCOCC1 10.3%, COc1cccc(Nc2cc(C)nc3nc(C)nn23)c1 1.55%, Cc1cc(C)c(NC(=O)CCCOC(=O)C2=COCCO2)c(C)c1 12.3%, O=C(NCc1ccco1)C(c1ccccc1)N(Cc1cccnc1)C(=O)Cn1nnc2ccccc21 (stereo not drawn) 2.12%, CCOC(=O)N1CCC(NC(=O)c2cc(S(=O)(=O)N3CCOCC3)ccc2F)CC1 -2.28%, O=C(Nc1ccc(F)c(F)c1)c1cnc(-c2ccccc2)nc1-c1ccccc1 6.48%, COc1ccccc1NC(=S)NCCc1c[nH]c2ccccc12 1.87%, CC1(C)CC2CC(C)(CN2Cc2c(O)ccc3ccccc23)C1 (stereo not drawn) -1.68%, O=C(CCC(=O)N/N=C/c1ccco1)N/N=C/c1ccco1 6.28%, CC1C(=O)NN=C1C(=O)N/N=C/c1ccco1 (stereo not drawn) 5.8%, CCc1cc2cc(OC)ccc2nc1SCC(=O)NNC(=O)c1ccco1 -4.39%, COc1ccc(OC)c(NC(=O)CSc2nc3ccccc3cc2Cc2ccccc2)c1 -12.8%, COc1ccc2cc(C)c3nnc(SCC(=O)Nc4cc(OC)c(OC)cc4C(=O)O)n3c2c1 3.81%, CCOC(=O)CC(=O)CSc1nc2ccc(OC)cc2cc1C -7.77%, CC(C)CN(CC(C)C)S(=O)(=O)N1CCC(C(=O)NCc2ccc3c(c2)OCO3)CC1 -3.17%, Cc1ccc(-n2cccc2/C=C2/C(=N)N3C(=NC2=O)SN=C3S(C)(=O)=O)cc1 26.3%, N=C1/C(=C\c2ccc(-c3ccc(C(=O)O)cc3)o2)C(=O)N=C2SC=C(c3ccccc3)N12 23.3%, CS(=O)(=O)C1=NSC2=NC(=O)/C(=C\c3ccc(-c4ccccc4)o3)C(=N)N21 55.5%, CC(C)S(=O)(=O)C1=NSC2=NC(=O)/C(=C\c3ccc(-c4cccc(C(=O)O)c4)o3)C(=N)N21 46.5%, Cc1ccc(-n2nc(C)c3c2OC(N)=C(C#N)C3c2ccncc2)cc1 (stereo not drawn) 21.6%, Cc1cc(C(=O)NC2CCCCC2)on1 13.6%, O=C(COC(=O)c1cncc(Br)c1)NCc1ccccc1 -0.29%, C/C(=N/O)c1no[n+]([O-])c1/C(C)=N\O 4.25%, COC(=O)CSc1nc2cc(Cl)ccc2c(=O)n1C1CCCC1 -2.31%, Cc1c(N=C(N)/N=C(\N)Nc2ccc(Br)cc2)c(=O)n(-c2ccccc2)n1C -11.5%, CC1CCCCN1S(=O)(=O)c1ccc(N(C(=O)c2cnccn2)C(C(=O)NC2CCCCC2)c2cccs2)cc1 (stereo not drawn) -5%, CC(C)C(=O)c1cc2c(cc1NC(=O)c1cccs1)OCCO2 2.83%, CC(OC(=O)c1cc2c(ccc3ccccc32)oc1=O)c1nc2ccccc2s1 (stereo not drawn) -3.25%, Cc1cc(NCc2ccc3c(c2)OCO3)n2nc(C)nc2n1 -0.05%, COc1cccc(-c2nnn(CC(=O)Nc3ccc(C)cc3C)n2)c1OC -10%, COc1cccc(-c2nnn(CC(=O)NC3CCCC3)n2)c1OC 13.1%
